This is an account of results in PubChem BioAssay (EPA / NIEHS).

In assay [1] the target is Estrogen receptor (Homo sapiens) + Estrogen receptor beta (Homo sapiens) (UniProt P03372+Q92731). Nature of the assay: OT_ER_ERaERb_1440: Odyssey Thera (OT) 24-hour HEK293T Protein-Complementation Assay for Estrogen Receptor-alpha/-beta Homodimer (AID 2283356).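 Also: heteromer of ER alpha and ER beta binding domains; hits raise reporter fluorescence and both agonists and antagonists give an increase.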 Put shortly:
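24 h exposure; HEK293T PCA cells with ERα/ERβ LBD fragments; signal rise in nuclear or whole-cell fluorescence over vehicle.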

For assay [2], the target named is Estrogen receptor beta (Homo sapiens) (UniProt Q92731). Nature of the assay: OT_ER_ERbERb_0480: Odyssey Thera (OT) 8-hour HEK293T Protein-Complementation Assay for Estrogen Receptor-beta/-beta Homodimer (AID 2283357).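 Also: active means signal gain over DMSO baseline.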 Put shortly: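 Homodimerization of ER-beta LBD measured by protein-fragment complementation in HEK293T; 8 h dosing; fixed, Draq5 counterstain; fluorescence intensity gain over DMSO baseline, positive fitting direction; laser scanning cytometry.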
Sequence of Estrogen receptor beta (Homo sapiens) (Q92731 whole entry, looked up, the tested form may be a part): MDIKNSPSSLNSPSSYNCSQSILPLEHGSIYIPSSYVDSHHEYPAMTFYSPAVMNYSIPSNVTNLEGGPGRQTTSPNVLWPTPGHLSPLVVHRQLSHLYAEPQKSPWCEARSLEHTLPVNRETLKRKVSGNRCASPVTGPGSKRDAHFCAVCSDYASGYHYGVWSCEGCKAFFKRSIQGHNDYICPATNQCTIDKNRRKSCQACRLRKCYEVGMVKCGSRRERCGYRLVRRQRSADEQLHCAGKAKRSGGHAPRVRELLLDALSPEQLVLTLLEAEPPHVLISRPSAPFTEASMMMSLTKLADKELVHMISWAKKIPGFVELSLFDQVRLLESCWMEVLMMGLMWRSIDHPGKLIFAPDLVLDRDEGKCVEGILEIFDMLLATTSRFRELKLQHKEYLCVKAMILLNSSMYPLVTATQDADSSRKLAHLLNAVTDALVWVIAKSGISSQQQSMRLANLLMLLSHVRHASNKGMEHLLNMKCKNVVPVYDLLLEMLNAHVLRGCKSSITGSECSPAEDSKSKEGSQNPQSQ

Assay [3] has as its target human Thyroid Receptor Alpha (TRa), THRA (gene 7067) (UniProt P10827). Description: NVS_NR_hTRa_Antagonist: NovaScreen (NVS) Nuclear Receptor Binding Assay for human Thyroid Receptor Alpha Antagonism (TRa) (AID 2283362).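 Also: activity is loss of signal relative to DMSO baseline.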 Put shortly:
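In this biochemical format, receptor protein is dosed with chemical and read after 1 hour via AlphaLISA. Decreases from the DMSO baseline indicate antagonist activity; screening used 25 uM in duplicate before concentration-response confirmation.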

Assay [4] has as its target Peroxisome proliferator-activated receptor gamma (Homo sapiens) (UniProt P37231). Description: NVS_NR_hPPARg: NovaScreen (NVS) Nuclear Receptor Binding Assay for human Peroxisome Proliferator-activated Receptor gamma (PPARg) (AID 2283370). In outline:
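Extracted receptor protein, cell-free; compound incubated 2 h then fluorescence polarization read. Baseline: DMSO. Actives from 25 uM duplicate screen re-run across concentrations.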

The target in assay [5] is Estrogen receptor beta (Homo sapiens) (UniProt Q92731). Description: OT_ER_ERbERb_1440: Odyssey Thera (OT) 24-hour HEK293T Protein-Complementation Assay for Estrogen Receptor-beta/-beta Homodimer (AID 2283380).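 Also: scored as signal increase over DMSO baseline for both agonists and antagonists.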 In outline: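 HEK293T cells stably expressing ER beta LBD (aa 310-547) homodimer fragment-complementation reporter, dosed 24 h. Cells formaldehyde-fixed, Draq5-stained; gain in nuclear (agonist) or nuclear plus cytoplasmic (antagonist) fluorescence versus DMSO read by laser scanning cytometry.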

In assay [6] the target is Nuclear receptor subfamily 1 group I member 2 (Homo sapiens) (UniProt O75469). Description: NVS_NR_hPXR: NovaScreen (NVS) Nuclear Receptor Binding Assay for human Pregnane X Receptor (PXR) (AID 2283365).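 Also: a drop in FRET signal versus DMSO baseline means the compound binds.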 In outline: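 Read-out: TR-FRET, human PXR, 2 h post-dosing, cell-free. Loss of signal vs DMSO taken as binding activity; 25 uM primary, concentration series secondary.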
Sequence of Nuclear receptor subfamily 1 group I member 2 (Homo sapiens) (O75469 whole entry, looked up): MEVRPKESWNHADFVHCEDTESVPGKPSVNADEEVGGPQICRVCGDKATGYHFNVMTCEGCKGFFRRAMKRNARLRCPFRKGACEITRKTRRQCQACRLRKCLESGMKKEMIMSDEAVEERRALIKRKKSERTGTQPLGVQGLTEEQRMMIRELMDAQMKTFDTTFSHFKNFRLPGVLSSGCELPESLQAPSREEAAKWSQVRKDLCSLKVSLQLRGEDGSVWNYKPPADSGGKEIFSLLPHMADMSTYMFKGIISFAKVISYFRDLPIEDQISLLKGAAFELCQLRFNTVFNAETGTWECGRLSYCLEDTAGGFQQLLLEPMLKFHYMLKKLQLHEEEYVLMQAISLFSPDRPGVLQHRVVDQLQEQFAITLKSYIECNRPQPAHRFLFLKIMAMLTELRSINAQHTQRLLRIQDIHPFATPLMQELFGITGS

In assay [7] the target is Estrogen receptor (Homo sapiens) (UniProt P03372). Nature of the assay: OT_ERa_GFPERaERE_0480: Odyssey Thera (OT) 8-hour HeLa Transcription Induction Assay for Estrogen Receptor (AID 2283381; active = hit-call score of the fitted dose curve at least 0.9, where 1 is the maximum; inactive = score below 0.9). Put shortly:
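GFP-ERE reporter, HeLa, 8 h exposure. Readout: fluorescence microscopy, high-content image analysis. Fit direction positive vs DMSO negative control.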

In assay [8] the target is human Peroxisome Proliferator-activated Receptor alpha (PPARa), PPARA (gene 5465) (UniProt Q07869). Description: NVS_NR_hPPARa: NovaScreen (NVS) Nuclear Receptor Binding Assay for human Peroxisome Proliferator-activated Receptor alpha (PPARa) (AID 2283359).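 Also: activity means loss of TR-FRET signal versus DMSO baseline.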 In outline:
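TR-FRET signal measured at 1 h post-dosing; loss-of-signal versus DMSO negative control taken as activity. Extracted gene-protein, cell-free format. Initial single-point duplicates at 25 uM, then concentration-response retests.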

Assay [9] concerns the target Agonist Androgen Response Element (ARE), AR (gene 367) (UniProt P10275). Nature of the assay: OT_AR_ARELUC_AG_1440: Odyssey Thera (OT) 24-hour CHO-K1 Luciferase Assay for Agonist Androgen Response Element (ARE) (AID 2283379). Put shortly: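 Gain-of-signal reporter endpoint: cells (CHO-K1, hamster) are treated 24 h, luciferin/ATP reagent added, and luminescence compared with DMSO baseline.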

The structures appear in SMILES notation. Inconclusive results are not listed. Calls of active or inactive are those of the source. The calls were made as follows, unless noted: active = hit-call score of the fitted dose curve at least 0.9, where 1 is the maximum; inconclusive = response in the unintended direction; inactive = score below 0.9.

Sequence of Estrogen receptor (Homo sapiens) + Estrogen receptor beta (Homo sapiens) (P03372 whole entry, looked up, the tested form may be a part): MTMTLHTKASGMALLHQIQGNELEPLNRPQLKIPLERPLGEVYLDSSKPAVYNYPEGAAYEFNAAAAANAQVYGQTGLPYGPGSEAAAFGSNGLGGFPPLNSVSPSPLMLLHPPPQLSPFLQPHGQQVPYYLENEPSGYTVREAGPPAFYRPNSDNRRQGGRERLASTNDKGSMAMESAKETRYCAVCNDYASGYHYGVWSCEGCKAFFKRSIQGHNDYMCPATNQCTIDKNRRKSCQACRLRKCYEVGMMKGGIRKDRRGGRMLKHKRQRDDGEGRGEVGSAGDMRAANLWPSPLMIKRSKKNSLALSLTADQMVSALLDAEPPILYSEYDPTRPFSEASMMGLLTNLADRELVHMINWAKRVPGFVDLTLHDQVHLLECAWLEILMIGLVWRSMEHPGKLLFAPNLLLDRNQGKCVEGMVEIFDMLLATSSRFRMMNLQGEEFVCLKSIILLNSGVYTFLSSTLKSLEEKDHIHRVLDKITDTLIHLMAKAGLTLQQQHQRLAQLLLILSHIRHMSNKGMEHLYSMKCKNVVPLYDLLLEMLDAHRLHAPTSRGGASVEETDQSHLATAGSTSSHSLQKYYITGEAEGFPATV
Sequence of Estrogen receptor (Homo sapiens) + Estrogen receptor beta (Homo sapiens) (Q92731 whole entry, looked up, the tested form may be a part): as the sequence (Q92731 whole entry, looked up, the tested form may be a part) above
Sequence of Estrogen receptor (Homo sapiens) (P03372 whole entry, looked up): as the sequence (P03372 whole entry, looked up, the tested form may be a part) above
Sequence of Peroxisome proliferator-activated receptor gamma (Homo sapiens) (P37231 whole entry, looked up): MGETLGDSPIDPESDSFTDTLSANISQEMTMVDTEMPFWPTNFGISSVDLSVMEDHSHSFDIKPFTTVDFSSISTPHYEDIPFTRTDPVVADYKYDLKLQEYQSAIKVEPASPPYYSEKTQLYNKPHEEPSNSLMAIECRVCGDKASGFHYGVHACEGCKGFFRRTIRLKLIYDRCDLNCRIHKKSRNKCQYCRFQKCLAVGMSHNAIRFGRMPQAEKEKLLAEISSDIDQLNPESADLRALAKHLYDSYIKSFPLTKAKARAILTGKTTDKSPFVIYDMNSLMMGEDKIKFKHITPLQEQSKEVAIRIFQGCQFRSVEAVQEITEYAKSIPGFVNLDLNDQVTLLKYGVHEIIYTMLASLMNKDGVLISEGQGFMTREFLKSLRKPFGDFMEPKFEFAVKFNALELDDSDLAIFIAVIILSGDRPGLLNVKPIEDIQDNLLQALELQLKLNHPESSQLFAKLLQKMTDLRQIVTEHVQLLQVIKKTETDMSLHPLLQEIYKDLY
Sequence of human Thyroid Receptor Alpha (TRa), THRA (gene 7067) (P10827 whole entry, looked up): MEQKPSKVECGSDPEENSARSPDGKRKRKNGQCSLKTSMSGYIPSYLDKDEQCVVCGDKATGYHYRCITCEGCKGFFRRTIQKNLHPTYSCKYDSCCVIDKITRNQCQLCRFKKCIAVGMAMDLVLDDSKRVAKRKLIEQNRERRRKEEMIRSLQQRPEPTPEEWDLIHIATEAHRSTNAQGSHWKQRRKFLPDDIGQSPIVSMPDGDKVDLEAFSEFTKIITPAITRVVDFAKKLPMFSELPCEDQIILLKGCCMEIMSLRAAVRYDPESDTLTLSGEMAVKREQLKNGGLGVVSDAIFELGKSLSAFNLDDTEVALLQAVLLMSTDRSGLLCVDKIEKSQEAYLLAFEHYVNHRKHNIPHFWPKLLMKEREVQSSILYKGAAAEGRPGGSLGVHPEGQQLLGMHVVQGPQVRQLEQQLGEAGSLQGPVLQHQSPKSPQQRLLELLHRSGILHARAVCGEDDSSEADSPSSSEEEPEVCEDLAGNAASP
Sequence of human Peroxisome Proliferator-activated Receptor alpha (PPARa), PPARA (gene 5465) (Q07869 whole entry, looked up): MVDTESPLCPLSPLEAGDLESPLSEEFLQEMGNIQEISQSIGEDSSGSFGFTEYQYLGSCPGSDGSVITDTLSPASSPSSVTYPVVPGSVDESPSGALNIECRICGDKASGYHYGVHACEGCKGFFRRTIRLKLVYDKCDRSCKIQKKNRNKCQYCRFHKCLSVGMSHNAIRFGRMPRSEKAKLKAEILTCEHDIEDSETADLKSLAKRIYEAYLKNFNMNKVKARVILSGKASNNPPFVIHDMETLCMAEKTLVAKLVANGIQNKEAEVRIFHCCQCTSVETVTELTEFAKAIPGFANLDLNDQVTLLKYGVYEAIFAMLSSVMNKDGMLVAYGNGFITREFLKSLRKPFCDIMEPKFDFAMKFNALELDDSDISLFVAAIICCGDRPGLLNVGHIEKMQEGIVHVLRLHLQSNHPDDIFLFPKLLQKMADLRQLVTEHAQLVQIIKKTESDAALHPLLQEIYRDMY
Sequence of Agonist Androgen Response Element (ARE), AR (gene 367) (P10275 whole entry, looked up): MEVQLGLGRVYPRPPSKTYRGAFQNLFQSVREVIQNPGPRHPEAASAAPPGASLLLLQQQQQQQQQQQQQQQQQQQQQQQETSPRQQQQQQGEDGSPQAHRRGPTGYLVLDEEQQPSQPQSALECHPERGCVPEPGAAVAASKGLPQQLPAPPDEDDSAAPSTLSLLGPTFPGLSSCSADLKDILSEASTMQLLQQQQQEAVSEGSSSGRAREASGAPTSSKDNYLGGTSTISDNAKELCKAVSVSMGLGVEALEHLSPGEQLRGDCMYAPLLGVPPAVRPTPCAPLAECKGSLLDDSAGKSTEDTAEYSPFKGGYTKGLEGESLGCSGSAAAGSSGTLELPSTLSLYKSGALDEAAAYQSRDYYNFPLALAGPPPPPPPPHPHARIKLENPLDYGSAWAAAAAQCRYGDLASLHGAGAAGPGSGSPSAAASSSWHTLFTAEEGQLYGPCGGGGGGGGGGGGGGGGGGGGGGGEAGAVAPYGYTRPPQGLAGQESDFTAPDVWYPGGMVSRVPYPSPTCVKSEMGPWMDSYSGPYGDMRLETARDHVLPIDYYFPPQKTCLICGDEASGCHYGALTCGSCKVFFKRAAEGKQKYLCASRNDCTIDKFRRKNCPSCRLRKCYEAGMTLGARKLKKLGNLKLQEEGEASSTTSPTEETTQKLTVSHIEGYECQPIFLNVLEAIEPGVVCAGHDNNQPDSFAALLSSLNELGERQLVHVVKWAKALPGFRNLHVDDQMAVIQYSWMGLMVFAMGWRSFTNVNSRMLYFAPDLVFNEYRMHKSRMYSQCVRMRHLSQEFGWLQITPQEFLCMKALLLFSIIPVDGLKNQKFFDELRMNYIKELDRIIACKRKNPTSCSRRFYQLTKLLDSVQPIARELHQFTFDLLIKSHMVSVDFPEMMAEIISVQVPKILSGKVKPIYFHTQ

Broadly, the AC50 is the concentration giving half of the maximal activity seen. Turning to `CC(=O)Nc1cc(S(=O)(=O)O)cc2cc(S(=O)(=O)O)c(N=Nc3ccccc3)c(O)c12`, the result in assay [1], in [2], in [4] and in assay [5] was inactive. In addition, in assay [3], the concentration at half-maximal activity (AC50) is 9.8 µM (active).
As to `c1ccc2scnc2c1`, the outcome in assay [1], in [2], in [6], in [5] and in assay [7] was inactive.
With `CCCCC/C=C\C=C\C(=O)OCC`, the result in assay [1] and in [2] was inactive. Moreover, the figures for the AC50 in assay [6], in assay [5] and in assay [7] were 9.24 µM (active), 12.5 µM (active) and 95.6 µM (active), respectively.
For `C=CCCCCCCCCC(=O)OCC`, the result in [1], in assay [2] and in [5] was inactive.
For `CCCO[Si](OCCC)(OCCC)OCCC`, the outcome in assay [1], in assay [2], in assay [4] and in assay [5] was inactive.
On to `CCCCCCCCCCCCN1CCOCC1`, for which the AC50 in assay [1] was 68 µM (active). Also, the call in [2], in [3], in [6], in assay [4], in assay [5] and in [7] was inactive.
`CCCCCC(=O)O[C@]1(C(C)=O)CC[C@H]2[C@@H]3CCC4=CC(=O)CC[C@]4(C)[C@H]3CC[C@@]21C`: the figures for the AC50 in [1] and in assay [5] were 4.65 µM (active) and 12.6 µM (active), respectively. Further, the outcome in assay [2] and in assay [6] was inactive.
Turning to `CCCCCCCCCCCCS`, the result in assay [1], in assay [2], in [6], in assay [4], in assay [5] and in assay [7] was inactive.
Consider `CCC(C)(CCCC(C)C)OC(C)=O` (stereo not given), for which the result in [1], in assay [2], in assay [6], in assay [5] and in assay [7] was inactive.
For the compound `CC(=O)C1=C(C)[C@@H]2C[C@@]3(C1)[C@H](C)CC[C@H]3C2(C)C`, the results for the AC50 in [1], in assay [2] and in assay [5] were 58.1 µM (active), 12.8 µM (active) and 12.7 µM (active), respectively. For the same compound, the result in [8] and in assay [7] was inactive.
In the case of `CNC(=C[N+](=O)[O-])NCCSCc1ccc(CN(C)C)o1`, the outcome in assay [1], in assay [2], in [4] and in [5] was inactive.
With `C1CCCNCC1`, the outcome in assay [1], in [2], in [8], in assay [4] and in assay [5] was inactive.
For `CCCCC(CC)COCCO` (stereo not given), the result in assay [1], in assay [2], in [8], in [3], in assay [5] and in assay [7] was inactive.
Take `CC(CCO)CC(C)(C)C` (stereo not given): the concentration at half-maximal activity (AC50) in assay [1] was 40.9 µM (active); in [5], 39 µM (active). The call in assay [2], in assay [9] and in assay [7] was inactive.
On to `CC(=O)c1ccc2ccccc2c1`, for which the concentration at half-maximal activity (AC50) in assay [1] was 31.6 µM (active). Also, the result in assay [2], in [8] and in assay [5] was inactive.
As for `CC(=O)OC/C=C(C)/C=C/C=C(C)/C=C/C1=C(C)CCCC1(C)C`, the result in [1], in [2], in assay [5] and in assay [7] was inactive. Besides, the AC50 in assay [6] is 2.21 µM (active).
Turning to `CN1CCc2cccc3c2[C@H]1Cc1ccc(O)c(O)c1-3`, the AC50 in assay [1] is 4.59 µM (active); in assay [8], 0.279 µM (active); in assay [6], 0.26 µM (active). Besides, the compound was called inactive in assay [2], in [4], in assay [5] and in [7].
As to `O=C(O)CS`, the outcome in assay [1], in assay [2], in assay [4], in [5] and in assay [7] was inactive.
